{"source": "PubChem BioAssay (Tox21)", "note": "Results filed as inconclusive are left out. Values without a mark were called inactive. Calls of active or inactive are those of the source. The call rests on the fitted dose curve; in most records, active means well fitted cell-killing curve with a large enough effect in the repeat runs; inconclusive means weak or mixed curves, or effect the other way; inactive means flat fitted curve, though single readings scatter. On the % scale 0 is the no-effect control and ±100 the full control effect."}
{"assay": "qHTS assay to identify small molecule antagonists of the retinoid acid receptor (RAR) signaling pathway - cell viability counter screen (AID 1159551); further: nearly all actives have a fitted effect of over 35% in size", "conditions": "C3RL4 cells viability, ATP luminescence (CellTiter-Glo), 6 h; series mostly up to 92.4 µM", "description": "U.S. Tox21 Program National Center for Advancing Translational Sciences [NCATS] NIH Chemical Genomics Center [NCGC] U.S. Environmental Protection Agency [EPA] National Institutes of Environmental Health Sciences [NIEHS] National Toxicology Program [NTP] U.S. Food and Drug Administration [FDA] Tox21 Assay Overview: All-trans Retinoic acid (atRA) is the potent natural metabolite of retinol and plays an important role in normal embryonic development and maintenance of cellular phenotype in adult animals. atRA is the activating ligand for the retinoic acid receptors (RARs) which form heterodimers with retinoid X receptors (RXRs) on the retinoic acid response element (RARE). Through activation of the RAR/RXRs nuclear receptors, atRA regulates the transcription of a large number of protein-coding genes and regulatory RNAs. Intracellular levels of atRA are controlled by the retinol signaling pathway (RSP) that regulates the biosynthesis and catabolism of atRA to maintain physiological levels. Chemicals that interfere with the RSP can cause abnormal intracellular levels of atRA and therefore are potential developmental toxicants. To assess compounds for the potential adverse effect on embryonic development through interfering with retinol signaling, a cell-based RARE luciferase reporter gene assay was used. C3RL4 cell line (OARSA/CFSAN/FDA, Laurel, MD) was used to screen Tox21 10K compound library for identifying inhibitors of the RSP. Also cytotoxicity was assessed by determining the viability of cells based on the quantitation of ATP.\nTox21 Assay Protocol Summary: C3RL4 cells were seeded at 1,000/well in 4 uL of assay medium into white solid 1,536-well tissue culture plates (Greiner Bio-One North America Inc. Monroe, NC) using a Multidrop Combi (Thermo Scientific, Waltham, MA) dispenser. After incubation at 37 C and 5% CO2 for an overnight, 23 nL of compounds dissolved in DMSO, positive control or DMSO only were transferred by a Pintool station (Kalypsys, San Diego, CA). One ul of 1 uM (final concentration) of Retinol was added right after the compound addition by using a Flying Reagent Dispenser (FRD) (Aurora Discovery, San Diego, CA). After 6 hr incubation at 37 C and 5% CO2, 5 uL of CellTiter-Glo reagent (Promega Corporation, Madison, WI) was added to each assay plate using an FRD. Luminescence was quantified on a ViewLux plate reader (PerkinElmer, Waltham, MA) after 30 min incubation at room temperature."}
{"compound": "NC(=O)C1(N2CCCCC2)CCN(CCCC(=O)c2ccc(F)cc2)CC1", "outcome": "inactive"}
{"compound": "C[N+](C)(C)CC(O)CCl", "note": "(stereo not given)", "outcome": "inactive"}
{"compound": "O=CN1CCOCC1", "outcome": "inactive"}
{"compound": "O=S1(=O)CCCC1", "outcome": "inactive"}
{"compound": "C1=C\\CC/C=C\\CC/1", "outcome": "inactive"}
{"compound": "CC1CCC(C(C)(C)S)C(=O)C1", "note": "(stereo not given)", "outcome": "inactive"}
{"compound": "Cc1cccc(NC(=S)N(C)C)c1", "outcome": "inactive"}
{"compound": "CC(C)SCc1ccco1", "outcome": "inactive"}
{"compound": "CCC(CO)CO", "outcome": "inactive"}
{"compound": "C=CCOc1cc(Cl)ccc1C(=O)NCCN(CC)CC", "outcome": "inactive"}
{"compound": "O=C1OC(=O)c2ccccc21", "outcome": "inactive"}
{"compound": "CCN(CCC#N)c1ccccc1", "outcome": "inactive"}
{"compound": "COC(/C=C(\\C)CCC=C(C)C)OC", "outcome": "inactive"}
{"compound": "COC(=O)CCC(=O)O", "outcome": "inactive"}
{"compound": "COc1ccc(N=Nc2cc(C)c(N=Nc3ccc(S(=O)(=O)O)cc3)cc2OC)cc1", "outcome": "inactive"}
{"compound": "CCN(Cc1cccc(S(=O)(=O)O)c1)c1ccccc1", "outcome": "inactive"}
{"compound": "CC(C)CCCCCCOC(=O)C1CCCCC1C(=O)OCCCCCCC(C)C", "note": "(stereo not given)", "outcome": "inactive"}
{"compound": "C=C[C@@H](C)CCC=C(C)C", "outcome": "inactive"}
{"compound": "C=C(C)[C@@H]1CC[C@@H](C)C[C@@H]1O", "outcome": "inactive"}
{"compound": "CC(C)COC(=O)/C=C/c1ccccc1", "outcome": "inactive"}
{"compound": "Oc1ccccc1Cc1ccccc1O", "outcome": "inactive"}
{"compound": "CCCC(C)CC", "note": "(stereo not given)", "outcome": "inactive"}
{"compound": "NC(=O)NNC(N)=O", "outcome": "inactive"}
{"compound": "CCCCOC(=O)[C@@H](C)Oc1ccc(Oc2ccc(C(F)(F)F)cn2)cc1", "outcome": "inactive"}
{"compound": "OC[C@@H](O)[C@H](O)[C@@H](O)[C@@H](O)CO", "outcome": "inactive"}
{"compound": "C=C(C)C(=O)OC1CC(C)CC(C)(C)C1", "note": "(stereo not given)", "outcome": "inactive"}
{"compound": "O=C(Nc1cccc(C2=NCCN2)c1)Nc1cccc(C2=NCCN2)c1", "activity change, negative = cytotoxicity": "1.4% [at 19 µM]"}
{"compound": "O=C(O)CCNC(=O)c1ccccc1", "outcome": "inactive"}
{"compound": "NS(=O)(=O)c1cc2c(cc1Cl)NC(C(Cl)Cl)NS2(=O)=O", "note": "(stereo not given)", "outcome": "inactive"}
{"compound": "CC1=CC[C@H](CC=O)C1(C)C", "outcome": "inactive"}
{"compound": "CCCCOC(=O)C(C)OC(=O)CCC", "note": "(stereo not given)", "outcome": "inactive"}
{"compound": "COc1cc(C=O)ccc1OC(=O)C(C)C", "outcome": "inactive"}
{"compound": "CCOC(=O)CCc1ccccc1", "outcome": "inactive"}
{"compound": "O=[Si]=O", "outcome": "inactive"}
{"compound": "CCCCCCCC[Si](OCC)(OCC)OCC", "outcome": "inactive"}
{"compound": "Cc1ncc([N+](=O)[O-])n1CC(O)CCl", "note": "(stereo not given)", "outcome": "inactive"}
{"compound": "F[Si-2](F)(F)(F)(F)F", "outcome": "inactive"}
{"compound": "CCS(=O)(=O)CCn1c([N+](=O)[O-])cnc1C", "outcome": "inactive"}
{"compound": "CC(C)C(=O)Nc1cccc(C(F)(F)F)c1", "outcome": "inactive"}
{"compound": "CCCCC[Si](OCC)(OCC)OCC", "outcome": "inactive"}
